The values that follow come from PubChem BioAssay (Tox21).

Assay [1] is described as follows: qHTS assay to identify small molecule antagonists of the glucocorticoid receptor (GR) signaling pathway - cell viability counter screen (AID 720693; note: nearly all actives have a fitted effect of over 55% in size). (qHTS replaces the single test concentration by a dilution series.)
Assay [2] is described as follows: qHTS assay for identifying genotoxic compounds that show differential cytotoxicity against isogenic chicken DT40 cell lines with known DNA damage response pathways - wild type cell line (AID 743012). Note: nearly all actives have a fitted effect of over 60% in size. An outline of the steps: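 Wild type DT40, 300 cells/well, ~0.5 h settle at 37 C/5% CO2; compounds in DMSO added by pintool; 40 h at 37 C/5% CO2; CellTiter-Glo, 30 min RT; luminescence.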

The nature of assay [3]: qHTS assay for identifying genotoxic compounds that show differential cytotoxicity against isogenic chicken DT40 cell lines with known DNA damage response pathways - Rev3 mutant cell line (AID 743014). Note: nearly all actives have a fitted effect of over 55% in size.
A short description of assay [4]: qHTS assay for identifying genotoxic compounds that show differential cytotoxicity against isogenic chicken DT40 cell lines with known DNA damage response pathways - Rad54/Ku70 mutant cell line (AID 743015). Note: nearly all actives have a fitted effect of over 60% in size.
Assay [5] in a line: qHTS assay to identify small molecule antagonists of the androgen receptor (AR) signaling pathway - cell viability counter screen (AID 743033; note: nearly all actives have a fitted effect of over 45% in size).
The nature of assay [6]: qHTS assay to identify small molecule antagonists of the androgen receptor (AR) signaling pathway using the MDA cell line - cell viability counter screen (AID 743041; note: nearly all actives have a fitted effect of over 45% in size). The gist of the method:
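Cells were plated at 3,000 per well and left 5 h. Compounds in DMSO were then pinned in, followed by R1881. After 16 h at 37C, CellTiter-Fluor fluorescence gave viability.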

Values joined by “and” are separate entries in the source; they are usually repeats but may differ in a detail not shown here. Identical values can stand only once. Results filed as inconclusive are left out. Active and inactive are the calls of the source. Calls come from the whole dose curve; as a rule, active = well fitted curve in the direction sought with a large enough effect in the repeat runs; inconclusive = weak or mixed curves; inactive = no such curve, though single readings can be large; an effect the other way counts as inactive or inconclusive.
Potency is the fitted concentration of half-maximal effect.

Regarding `C/C(=C(\CCOC(=O)c1ccccc1)SS/C(CCOC(=O)c1ccccc1)=C(/C)N(C=O)Cc1cnc(C)nc1N)N(C=O)Cc1cnc(C)nc1N`, the Potency entry in assay [1], in assay [5] and in assay [6] was “inactive” each time. The Potency in assay [2] was 10.6 µM (active); in assay [3] it was 23.7 µM (active); in assay [4], 26.6 µM (active).
In the case of `CN(C(=O)CO)c1c(I)c(C(=O)NCC(O)CO)c(I)c(C(=O)NCC(O)CO)c1I` (configuration not stated), the Potency entry in assay [1], in assay [2], in assay [3], in assay [4], in assay [5] and in assay [6] was “inactive” each time.
In the case of `C[C@]12C=CC(=O)C=C1CC[C@@H]1[C@@H]2[C@@H](O)C[C@@]2(C)[C@H]1CC[C@]2(O)C(=O)COC(=O)CCC(=O)O`, the Potency entry in assay [1], in assay [2], in assay [3], in assay [4], in assay [5] and in assay [6] was “inactive” in each case.
Regarding `Cc1ccc(/C(=C\CN2CCCC2)c2cccc(/C=C/C(=O)O)n2)cc1`, the Potency entry in assay [1], in assay [2], in assay [3], in assay [4], in assay [5] and in assay [6] was “inactive” each time.
Turning to `CCN1C(=O)NC(c2ccccc2)C1=O` (configuration not stated), the Potency result in assay [1], in assay [2], in assay [3], in assay [4], in assay [5] and in assay [6] was “inactive” throughout.
Take `CC1=C(/C=C/C(C)=C/C=C/C(C)=C/C=C/C=C(C)/C=C/C=C(C)/C=C/C2=C(C)C(=O)CCC2(C)C)C(C)(C)CCC1=O`: the Potency entry in assay [1], in assay [2], in assay [3], in assay [4], in assay [5] and in assay [6] was “inactive” each time.
Take `C[C@H](N)C(=O)N[C@@H](C)P(=O)(O)O`: the Potency result in assay [1], in assay [2], in assay [3], in assay [4], in assay [5] and in assay [6] was “inactive” throughout.
For the molecule `CCCOc1ccc2nc(NC(=O)OC)sc2c1`, the Potency result in assay [1], in assay [5] and in assay [6] was “inactive” in each case. For the same molecule, the Potency was 2.37 µM (active) in assay [2], 2.66 µM (active) in assay [3] and 3.35 µM (active) in assay [4].
As to `CN1CCN(C2=Nc3ccccc3Cc3ccccc32)CC1`, the Potency result in assay [1], in assay [5] and in assay [6] was “inactive” in each case. Also, the Potency in assay [2] was 26.6 µM (active); in assay [3] it was 23.7 µM (active); in assay [4] it was 29.8 µM (active).
`CCNC(=O)[C@@H]1CCCN1C(=O)[C@H](CCCN=C(N)N)NC(=O)[C@H](CC(C)C)NC(=O)[C@@H](Cc1c[nH]c2ccccc12)NC(=O)[C@H](Cc1ccc(O)cc1)NC(=O)[C@H](CO)NC(=O)[C@H](Cc1c[nH]c2ccccc12)NC(=O)[C@H](Cc1cnc[nH]1)NC(=O)[C@@H]1CCC(=O)N1`: the Potency was 19 µM (active) in assay [1]; 0.841 µM (active) in assay [2]; 1.19 µM (active) in assay [3]; 1.06 µM (active) in assay [4]; 23.9 µM (active) in assay [5]; 11.9 µM (active) in assay [6].
As to `c1ccc2c(c1)Sc1ccccc1N2CCN1CCCC1`, the Potency result in assay [1], in assay [5] and in assay [6] was “inactive” in each case. The values for the Potency in assay [2], in assay [3] and in assay [4] were 10.6 µM (active), 8.41 µM (active) and 16.8 µM (active), respectively.
For the molecule `c1ccc2c(CCC3CCNCC3)c[nH]c2c1`, the Potency result in assay [1], in assay [5] and in assay [6] was “inactive” throughout. Besides, the Potency in assay [2] is 13.3 µM (active); in assay [3], 29.8 µM (active); in assay [4] it was 26.6 µM (active).
For `Cn1cc(NC(=O)c2cc(NC(=O)c3cc(NC=O)cn3C)cn2C)cc1C(=O)NCCC(=N)N`, the Potency entry in assay [1], in assay [2], in assay [3], in assay [4], in assay [5] and in assay [6] was “inactive” each time.
Regarding `Cc1ccc(S(=O)(=O)NC(=O)N[C@@H](C)Cc2ccccc2)cc1`, the Potency result in assay [1], in assay [2], in assay [3], in assay [4], in assay [5] and in assay [6] was “inactive” each time.
As for `CNC[C@@H]1CC[C@@H](N)[C@@H](O[C@H]2[C@H](O)[C@@H](O[C@H]3OC[C@](C)(O)[C@H](NC)[C@H]3O)[C@H](N)C[C@@H]2N)O1`, the Potency entry in assay [1], in assay [2], in assay [3], in assay [4], in assay [5] and in assay [6] was “inactive” in each case.
As to `Nc1ncnc2c1ncn2CCOCP(=O)(O)O`, the Potency entry in assay [1], in assay [2], in assay [3], in assay [4], in assay [5] and in assay [6] was “inactive” throughout.
For the molecule `CC[C@H](CC[C@@H](C)[C@H]1CC[C@H]2[C@@H]3CC=C4C[C@@H](O)CC[C@]4(C)[C@H]3CC[C@]12C)C(C)C`, the Potency entry in assay [1], in assay [2], in assay [3], in assay [4], in assay [5] and in assay [6] was “inactive” throughout.
Take `CC(C)CN(C[C@@H](OP(=O)(O)O)[C@H](Cc1ccccc1)NC(=O)O[C@H]1CCOC1)S(=O)(=O)c1ccc(N)cc1`: the Potency result in assay [1], in assay [2], in assay [3], in assay [4], in assay [5] and in assay [6] was “inactive” each time.
Regarding `Cc1onc(-c2ccccc2)c1C(=O)N[C@@H]1C(=O)N2[C@@H]1SC(C)(C)[C@@H]2C(=O)O`, the Potency entry in assay [1], in assay [2], in assay [3], in assay [4], in assay [5] and in assay [6] was “inactive” throughout.
As to `CCOC(=O)C1=C(COCCN)NC(C)=C(C(=O)OC)C1c1ccccc1Cl` (configuration not stated), the Potency result in assay [1], in assay [5] and in assay [6] was “inactive” throughout. Also, the Potency in assay [2] was 7.5 µM (active); in assay [3], 13.3 µM (active); in assay [4], 13.3 µM (active).
On to `OCCO[C@@H]1[C@@H](O)[C@H](O)[C@@H](CO)O[C@@H]1O`, for which the Potency result in assay [1], in assay [2], in assay [3], in assay [4], in assay [5] and in assay [6] was “inactive” throughout.
As for `CN1[C@@H]2CC[C@H]1CC(OC(c1ccccc1)c1ccccc1)C2` (some centres not stated), the Potency result in assay [1], in assay [5] and in assay [6] was “inactive” in each case. In addition, the Potency in assay [2] was 5.31 µM (active) and 13.3 µM (active) and 6.68 µM (active); in assay [3], 5.31 µM (active) and 8.41 µM (active) and 4.22 µM (active); in assay [4], 8.41 µM (active) and 23.7 µM (active) and 11.9 µM (active).
